# Assay results published in ChEMBL document CHEMBL3988442, “University of Dundee, Small-Polar-MMV Screening Library” (2021).
# Among all 48,000 compounds or so, about 13,000 (27%) showed an effect of 50% or more. This is one part of the list.
# System: Wolbachia pipientis
# Assay: Anti-Wolbachia Cell-Based Screen
# Assay type: functional
# Parameters: scale not given: in the data most compounds retested in dose-response had high values
# Details: 5 µM
row,Compound,Percent Effect [%]
1,Cc1cccc(CN2CCn3cc(CNC(=O)CC4CC4)nc3C2)n1,3.137
2,Cc1oncc1S(=O)(=O)N1CCCC(C)(Cc2ccc3c(c2)OCO3)C1 (centres undefined),-3.14
3,O=S(=O)(N1CCCC1)N1CC(c2ccnc(Nc3ccccn3)n2)C1,105.1
4,CCOc1nnc(CN2CCOC(CNc3cccnn3)C2)s1 (centres undefined),-8.583
5,Cc1ccc(Cc2cnc(C3CCNCC3)cn2)cc1.Cl,94.42
6,O=C(Cn1cc(-c2ccccc2)ncc1=O)Nc1ccncc1,8.409
7,CNc1nc(N2CCN(CC=C(C)C)C(CCO)C2)nc2c1CCC2 (centres undefined),-3.074
8,COC(=O)N1CC(C)=C(C)CN1C(=O)Nc1ccc(Cl)c(Cl)c1,93.89
9,CCN(C)c1ccc(C(=O)NCCCc2ccccn2)cn1,1.401
10,Cl.Cl.c1csc(N2[C@H](Cn3cncn3)C[C@@H]3CNCC[C@@H]32)n1,3.496
11,Cl.Cn1nc(C2CCN(C(=O)Cc3ccsc3)CC2)c2cccnc21,115.7
12,CCCn1c(C)cc(C(=O)CN2C(=O)c3ccccc3CS2(=O)=O)c1C,-1.519
13,COc1cc(NC(=O)NCCO)ccc1N1CCOC1=O,-1.059
14,CN(C)[C@@H]1CCN(S(C)(=O)=O)[C@H]1Cc1ccccc1,99.96
15,COc1cccc(CNC(=O)CC2CSc3ncc(C)c(=O)n32)c1 (centres undefined),19.59
16,Cc1cccc(C(=O)N2CCCn3cnc(CN4CCCC4=O)c3C2)n1,84.9
17,CCC(CC)c1cc(C(=O)N2CCN(C(C)C(N)=O)CC2)on1 (centres undefined),-12.57
18,CN(C)C(=O)c1ccc2c(c1)N(C)C(CC(=O)NCc1ccno1)CO2 (centres undefined),-14.39
19,Cc1cc(N2C[C@H](NC(=O)C3(C#N)CCOCC3)[C@@H](C(C)C)C2)ccn1,95.25
20,COc1ccc(C(=O)N2CC(=O)N(C3CCC3)CC(O)C2)c(OC)c1 (centres undefined),143.6
21,CCN(CC)C(CNCc1ccc(C)o1)c1ccco1 (centres undefined),6.767
22,Cc1cc(C)n(CC2CN(Cc3nc(C)c(C)o3)CCO2)n1 (centres undefined),127.2

row,Compound,Percent Effect [%]
1,Cc1ncsc1CN1Cc2cnn(C)c2C(COCC2CC2)C1.O=C(O)C(F)(F)F.O=C(O)C(F)(F)F (centres undefined),-6.117
2,O=C(N1CCCC1)N1CCC2(CC(=O)N(c3ccc4c(c3)OCO4)C2)C1 (centres undefined),-19.45
3,O=C(Nc1ccc(F)cc1)C1CCN(Cc2noc(C3CC3)n2)CC1,-24.67
4,Cc1cc(C)c2cc(CNCc3ccc(C)o3)c3nn(C)c(=O)n3c2c1,122.6
5,Cc1cc(C2CCCN2C(=O)NCc2cccnc2N(C)C)on1 (centres undefined),-7.167
6,CS(=O)(=O)NCC1CCN(Cc2cc3ccccc3[nH]c2=O)C1 (centres undefined),5.413
7,CCN(CC)C(=O)c1c(Br)cnn1CC,113.9
8,CN1C[C@@H](C(=O)N2CCOCC2)[C@@]2(CCc3ccccc3C(=O)N2)C1,147.9
9,CC(C)NC(=O)c1nc(Cn2c(C(F)(F)F)nc3ccccc32)no1,97.59
10,CS(=O)(=O)N[C@@H]1CN(Cc2ccco2)C[C@@H]2CCCO[C@@H]21.O=C(O)C(F)(F)F,1.285
11,CSCc1noc(CN2CC3(CCCC3)CC2=O)n1,-12.65
12,COCCN1CCC(NCc2cccnc2)C1 (centres undefined),-0.4239
13,Cc1nc(CC(C)C)cc(C(=O)N2C[C@@H](CN(C)C)[C@@H](CO)C2)n1,-9.006
14,CN(Cc1ccco1)[C@@H]1CN(Cc2cnn(C)c2)[C@@H]2CCCO[C@H]12.O=C(O)C(F)(F)F.O=C(O)C(F)(F)F,12.06
15,CCS(=O)(=O)N1C[C@H]2CN(c3cnn(C)c3)C(=O)[C@H]2C1,-14.71
16,O=C(NC1(c2nc(C3CC3)no2)CCCCC1)c1ccncc1,-8.803
17,Cc1cnn(CC2CN(c3cnc4ccccc4n3)CCO2)c1 (centres undefined),-7.583
18,CC(=O)Nc1nc(C(=O)N2CCCC(c3cc(C)[nH]n3)C2)cs1 (centres undefined),-0.9316
19,Cc1nc(C(=O)N2CCC(Cc3cnc4[nH]ccc4c3)C2)co1 (centres undefined),-2.794
20,CC(C)c1cc(C(=O)N2CCCC(n3cncn3)C2)n[nH]1 (centres undefined),96.9
21,O=C(Cn1ccnc1)N1C[C@@H]2CC[C@H](Oc3ccccc3)[C@@H]2C1,-14.9
22,COc1ncccc1NC(=O)N1CCC(CNC(C)=O)CC1,2.478

row,Compound,Percent Effect [%]
1,O=C(C1CCOCC1)N1C[C@H]2CCC[C@@]2(COc2cccnc2)C1.O=C(O)C(F)(F)F,89.34
2,CN(C)c1cc(C(=O)N2CCN(c3cnccn3)CC2)ccn1,-5.802
3,Cc1n[nH]c(C2CN(C(=O)c3ccon3)CCO2)n1 (centres undefined),-8.521
4,Cc1noc(-c2cnc(NCC3CCCO3)nc2-c2ccco2)c1C (centres undefined),115.5
5,COc1ccc(C(=O)NCCN2CCC(c3cccs3)CC2)cc1OC,108.4
6,Cc1noc(C(C)N(C)CC(=O)NCCc2ccc(Cl)cc2)n1 (centres undefined),103.9
7,CCN1CCC(CC(=O)N2CCN(c3ccccc3OC)CC2C)CC1 (centres undefined),10.24
8,COCC(=O)NC(Cc1cc(N(C)C)nc(C2CC2)n1)c1ccccc1 (centres undefined),113.9
9,Cc1cc(CN2CCc3nc(N4CCOCC4)nc(O)c3CC2)c(C)s1,112.9
10,O=C(NCCCN1CCOCC1)C(OC1CCCC1)c1ccccc1 (centres undefined),-5.979
11,COc1ccc(CCN2CCCC(CN(C)Cc3ccc(C)o3)C2)cc1 (centres undefined),-2.586
12,COc1cccc(-c2nc(CNCCCn3cccn3)cs2)c1,28.1
13,O=S(=O)(c1ccc(F)cc1)N1CCN(CCCn2ccnc2)CC1,9.586
14,CN(CCNS(C)(=O)=O)C(=O)c1ccc(Cl)c(Cl)c1,2.263
15,CN1CCc2nc(C3CCCN(S(=O)(=O)N4CCCC4)C3)ncc2C1 (centres undefined),92.03
16,CCOc1ccc(NC(=O)Nc2cc(N3CCCCC3)ncn2)cc1,16.35
17,O=C(Cc1ccn[nH]1)Nc1cncc(Br)c1O,-6.696
18,Cc1ccc([C@@H]2CN(S(=O)(=O)N3CCC(C)CC3)C[C@H]2N(C)C)cc1,5.444
19,CCN(CC)Cc1nc2c(o1)CN(C(=O)c1ccncc1F)C2,11.31
20,CCc1nc(C)c(CN2CCOC(CCCC(C)C)C2)[nH]1 (centres undefined),-5.664
21,Cc1nnc2n1CCN(Cc1csc(Cc3ccccc3)n1)C2,-6.731
22,CN(Cc1ccsc1)Cc1ccc(C2CCCCO2)o1 (centres undefined),10.63

row,Compound,Percent Effect [%]
1,Cc1cc(C)n(CC2CCCN2C(=O)c2ccc(N(C)C)nn2)n1 (centres undefined),107
2,CS(=O)(=O)c1cccc(S(=O)(=O)NC(=O)CC2CCCC2)c1,-23.12
3,CCc1nc(CCn2ccc3nc(OC)c(C#N)cc3c2=O)no1,0.8236
4,Cc1nc2c(c(N3C[C@@H](C)[C@@](C)(O)C3)n1)CCC2,13.84
5,CS(=O)(=O)N1CC2(CCN(CC3CCCCC3)CC2)Cc2ccccc21,144
6,CN(C)CCN1CCOCC2(CCCN(C(=O)c3cccn3C)C2)C1.O=C(O)C(F)(F)F.O=C(O)C(F)(F)F (centres undefined),-8.448
7,Cc1cnc(CN(C)C2CCN(Cc3nnc(C4CC4)o3)C2)o1 (centres undefined),131.1
8,O=C(c1ccc2nccn2c1)N1CCC(CCn2cccn2)CC1,-0.54
9,Cc1csc(C2CCCCN2C(=O)COCc2nc(C)no2)n1 (centres undefined),-7.815
10,COCCC(=O)N1CCCC2(CCC(=O)N(CCc3c[nH]cn3)C2)C1 (centres undefined),0.09306
11,O=C(NCC1CCCO1)Nc1nnc(C(F)(F)F)s1 (centres undefined),131.1
12,CS(=O)(=O)C1CCN(S(=O)(=O)c2ccc(F)c(F)c2)C1 (centres undefined),88
13,OCc1cc2ccccc2nc1NC1CC=CC1,-7.436
14,CC(c1cccc(-c2ccc(C(=O)O)cc2Cl)c1)N(C)C (centres undefined),-4.101
15,CNC(=O)c1[nH]nc2ccc(I)cc12,8.904
16,CCc1ccccc1OCCN(C)C(=O)CCN1CCCCO1,-13.9
17,CCCc1ccc(CN2C[C@H]3C(=O)N(CC4CC4)C[C@@]3(C(=O)O)C2)o1,-18.71
18,c1ccc(CNc2ncc(CN3CCCN4CCC[C@H]4C3)cn2)cc1,-5.428
19,Cc1ccc(CN2CCc3c(CN4CCCC4)n[nH]c3C2)s1.O=C(O)C(F)(F)F.O=C(O)C(F)(F)F,-6.492
20,O=C(O)[C@@H]1CN(C(=O)c2cc(C3CC3)n[nH]2)C[C@H]1c1cccc(F)c1,-7.697
21,COCC(=O)N1CCCC2(CCN(c3cncnc3)C2=O)C1 (centres undefined),-8.381
22,COc1ccccc1C1CNC(=O)c2nc(-c3ncc[nH]3)[nH]c2C1 (centres undefined),-17.95

row,Compound,Percent Effect [%]
1,CC(C)C(=O)N1CCCC(Cc2ncccn2)C1 (centres undefined),110.8
2,O=C(Cc1ccc(-n2cccn2)cc1)N1CCCC(n2cccn2)C1 (centres undefined),7.23
3,Cc1cc2nc(C(C)C)cc(N[C@H](C(N)=O)C(C)C)n2n1,-8.312
4,Cc1nn(C)c(Oc2ccc(Cl)cc2)c1CN1CC[C@H](CO)[C@@H](O)C1,-1.259
5,CC(C)C(C)(C#N)NC(=O)Cn1cc(Cl)cn1 (centres undefined),-4.371
6,O=C(O)C(c1cccc2c1OCC2)N1CCC(N2CCSCC2)CC1 (centres undefined),4.197
7,O=C(c1cnc2n1CCCC2)N1CCCC1,17.49
8,COCCCN(C)S(=O)(=O)c1ccc(C(F)(F)F)cc1C#N,0.354
9,NC(=O)c1csc(C(=O)N2CCCC(n3ccnc3)C2)c1 (centres undefined),4.502
10,CCOC(=O)CNc1nc(COC)nc2c1cnn2C,5.543
11,COc1ccccc1C1(CNc2ncc(S(N)(=O)=O)s2)CC1,-5.545
12,CCc1cc(N2CCCNCC2)n2nc(C)c(C)c2n1,3.882
13,CN(C)C(=O)CO[C@H]1CN(Cc2ccccc2)[C@@H]2CCCO[C@H]12.O=C(O)C(F)(F)F,0.8065
14,O=C(N[C@@H]1CC[C@@H](n2ccnc2)[C@@H]1O)c1cc2c(s1)CCC2,100.6
15,CC(C)(C)CC(=O)N[C@@H]1CO[C@H](CNC(=O)c2ccncc2)[C@H]1O,-7.962
16,O=C(CNCCn1cccn1)NCC1(c2ccccc2)CCOCC1,92.49
17,Cn1cc(Br)cc(NC(=O)CC2CCC2)c1=O,5.375
18,CN1CCN(C2CCN(CCOc3cccc(Cl)c3)CC2)C1=O,94.86
19,O=c1cc(N2CCNCC2)cnn1CCc1ccc(F)cc1,-7.094
20,CCCc1noc(CN2CCCC2c2ccsc2)n1 (centres undefined),1.014
21,O=C1CC[C@H]2[C@H](CCN2C(=O)C2CCCO2)N1Cc1ccncc1 (some centres undefined),9.155
